Screening results as filed in PubChem BioAssay.
Hits are enriched below; roughly 9.8% of the tested compounds scored in any of these assays.
ALDH1A1 inh – inhibitors of human aldehyde dehydrogenase 1A1 | Potency, µM (top dose mostly 75.3 µM), actives largely listed as inhibitors | hit rate 7.3% among 220,000 | P00352 | Purified ALDH1A1, NADH fluorescence, propionaldehyde substrate; active means well fitted inhibition curve with a large enough effect, not every such curve was filed as active; inconclusive means small, poorly fitted or top-dose-only effect, or another doubt; inactive means no such curve, though single readings can be large or run the other way
KDM4E inh – blocks human JMJD2E demethylase activity. JMJD2E catalytic domain, FDH-coupled NADH fluorescence (FDH is formaldehyde dehydrogenase). Potency, µM (highest dose often 57.1 µM), usual class: inhibitors. hit rate 1.6% among 230,000. B2RXH2. AID 2147; active means well fitted inhibition curve with a large enough effect, not every such curve was filed as active; inconclusive means small, poorly fitted or top-dose-only effect, or another doubt; inactive means no such curve, though single readings can be large or run the other way; further: nearly all actives have a fitted effect of over 50% in size
Target sequence (B2RXH2 1-337 limits assumed): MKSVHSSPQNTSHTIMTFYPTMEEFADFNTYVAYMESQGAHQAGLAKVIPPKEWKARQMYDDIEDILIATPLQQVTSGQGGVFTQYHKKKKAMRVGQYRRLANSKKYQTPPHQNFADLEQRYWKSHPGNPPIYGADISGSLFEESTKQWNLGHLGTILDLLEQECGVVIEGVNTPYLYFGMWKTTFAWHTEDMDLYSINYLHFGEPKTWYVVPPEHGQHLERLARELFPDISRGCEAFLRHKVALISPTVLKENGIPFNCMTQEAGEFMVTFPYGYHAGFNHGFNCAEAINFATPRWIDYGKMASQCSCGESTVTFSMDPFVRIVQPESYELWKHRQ
CBFb RUNX1 block – blocks binding between human CBF-beta and RUNX1. Potency, µM (doses to about 59.8 µM), hits mostly inhibitors. Q01196+Q13951. AlphaScreen CBFb-His/RUNX1-biotin binding, biochemical. AID 1477. 230,000 tested, under 10 active
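Proteins preincubated together for 20 min at RT before compound addition; 15 min later, nickel and streptavidin beads were added and left 90 min prior to AlphaScreen measurement.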
HttQ103 aggreg – inhibitors of mutant huntingtin aggregate formation in PC12 cells; PC12 HttQ103-GFP aggregates, Acumen cytometry, 40 h; Potency, µM (titrated, usually from 46.1 µM), actives largely listed as inhibitors; hit rate 1.1% among 220,000; AID 1688; further: nearly all actives have a fitted effect of over 60% in size
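Aggregates are detected as GFP objects 1–25 µm with signal 6 STDEV over background in lysates of induced PC12 cells. These carry Huntingtin exon 1 with 103 glutamines fused to GFP under an ecdysone promoter; compounds titrated.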
HPGD inh – blocks human HPGD enzyme activity; P15428; purified HPGD, NADH fluorescence kinetic, PGE2 substrate; Potency, µM, usual class: inhibitors; hit rate 4.3% among 150,000; AID 894; active means well fitted inhibition curve with a large enough effect, not every such curve was filed as active; inconclusive means small, poorly fitted or top-dose-only effect, or another doubt; inactive means no such curve, though single readings can be large or run the other way
Target sequence (P15428 whole entry, looked up): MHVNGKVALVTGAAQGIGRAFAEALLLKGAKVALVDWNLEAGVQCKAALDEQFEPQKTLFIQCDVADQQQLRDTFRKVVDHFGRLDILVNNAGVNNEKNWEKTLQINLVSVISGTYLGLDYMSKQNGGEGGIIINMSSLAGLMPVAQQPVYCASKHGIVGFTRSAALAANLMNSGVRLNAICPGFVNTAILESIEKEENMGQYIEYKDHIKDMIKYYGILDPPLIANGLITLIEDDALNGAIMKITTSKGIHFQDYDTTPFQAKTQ
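NADH formation kinetics: reaction with 30 uM PGE2 and 1 mM NAD+ (final), 20 nM enzyme, Tris-HCl pH 8 with Tween 20, after 15 min compound preincubation at room temperature. Fluorescence change, last versus first of five reads.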
HTT cytoprotect – cytoprotection in Huntington HTT-Q103 PC12 cell model; PC12 HTT-Q103 induced, cytoprotection, ATP luminescence, 40 h; Potency, µM (titrated, usually from 56.4 µM), hits mostly activators; hit rate 0.14% among 230,000; further: nearly all actives have a fitted effect of over 45% in size
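PC12 cells with ecdysone-inducible HTT exon 1 Q103-GFP, induced with 100 nM tebufenozide and co-treated with library compounds in a dose series (1536-well, 1500 cells/well). Cytoprotection read as ATP content by ATPlite luminescence.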
A number is an active result; [ ] = another dose, or the depositor's remark. Unless noted, the call rests on the fitted dose curve; in most records, active means well fitted curve in the direction sought with a large enough effect; inconclusive means small, poorly fitted or top-dose-only effect, or another doubt; inactive means no such curve, though single readings can be large; an effect the other way counts as inactive or inconclusive.

What do the screens show for `C/C(=N\NC(=O)C1(C)NC(C)(C)Cc2ccccc21)c1ccccc1` (configuration not stated)?
ALDH1A1 inh: inconclusive; KDM4E inh: inactive; CBFb RUNX1 block: inactive; HttQ103 aggreg: inactive[9.22 µM]; HTT cytoprotect: inactive[10 µM]

Results for O=C(O)c1ccc(-n2c(-c3ccc(Br)cc3)n[nH]c2=S)cc1 ?
ALDH1A1 inh: 28µM; KDM4E inh: inactive; CBFb RUNX1 block: inactive; HttQ103 aggreg: inactive; HPGD inh: inconclusive; HTT cytoprotect: inactive

Results for Cc1ccc(CN2C(=O)C[C@@H](NS(=O)(=O)c3ccc4ccccc4c3)C/C=C\C2c2ccc(C)cc2)cc1 (some centres not stated) ?
ALDH1A1 inh: 22µM; CBFb RUNX1 block: inactive; HPGD inh: inactive

What do the screens show for `Cc1ccc(-c2csc(=S)n2CC(=O)OCC(=O)NCc2ccc(F)cc2)cc1`?
ALDH1A1 inh: 13µM; KDM4E inh: inactive; CBFb RUNX1 block: inactive; HttQ103 aggreg: inactive; HPGD inh: 16µM; HTT cytoprotect: inactive

How did O=[N+]([O-])c1ccc(Sc2cccc[n+]2[O-])c2nonc12 do in these assays?
ALDH1A1 inh: 2.2µM; KDM4E inh: inactive; CBFb RUNX1 block: inconclusive; HttQ103 aggreg: 1.1µM; HTT cytoprotect: inactive[10 µM]

What do the screens show for `CCSc1nnc(NC(=O)[C@@H](NC(=O)c2ccccc2F)C(C)C)s1`?
ALDH1A1 inh: inactive; KDM4E inh: inactive; CBFb RUNX1 block: inactive; HttQ103 aggreg: inactive; HTT cytoprotect: inactive

What do the screens show for `CN1/C(=C\C(=O)c2cccs2)Sc2ccccc21`?
ALDH1A1 inh: inactive; KDM4E inh: inactive; CBFb RUNX1 block: inactive; HttQ103 aggreg: 16µM; HTT cytoprotect: inactive[10 µM]

What do the screens show for `CCOC(=O)c1oc2ccc(S(=O)(=O)n3nc(-c4ccccc4)cc3N)cc2c1C`?
ALDH1A1 inh: inactive; KDM4E inh: inactive; CBFb RUNX1 block: inactive; HttQ103 aggreg: 10µM; HPGD inh: inactive; HTT cytoprotect: inactive

What do the screens show for `O=C(CN1CCC(C(=O)c2ccc(Cl)cc2)CC1)Nc1ccc2c(c1)OCCO2`?
ALDH1A1 inh: inactive; KDM4E inh: inactive; CBFb RUNX1 block: inactive; HttQ103 aggreg: inactive; HPGD inh: inactive; HTT cytoprotect: inactive[10 µM]

What do the screens show for `Cc1oc(/N=C/c2c(O)ccc3ccccc23)c(C#N)c1C`?
ALDH1A1 inh: 35µM; KDM4E inh: inconclusive; CBFb RUNX1 block: inactive; HttQ103 aggreg: inactive; HPGD inh: inactive; HTT cytoprotect: inactive

What do the screens show for `COc1ccc(NS(=O)(=O)c2ccc(S(=O)(=O)N3CCCC3)cc2)cc1Cl`?
ALDH1A1 inh: 13µM; KDM4E inh: inactive; CBFb RUNX1 block: inactive; HttQ103 aggreg: inconclusive; HPGD inh: inactive; HTT cytoprotect: inactive

Results for Cc1ccccc1-n1c(-c2ccoc2C)n[nH]c1=S ?
ALDH1A1 inh: inactive; KDM4E inh: inactive; CBFb RUNX1 block: inactive; HttQ103 aggreg: inactive; HPGD inh: inactive

How did Cc1ccc(S(=O)(=O)Nc2cccc3ncccc23)cc1 do in these assays?
KDM4E inh: inactive; CBFb RUNX1 block: inactive; HttQ103 aggreg: inactive[9.22 µM]; HTT cytoprotect: inactive[10 µM]

How did Oc1cccc(C(=S)N2CCCCC2)c1 do in these assays?
ALDH1A1 inh: 11µM; KDM4E inh: inactive; CBFb RUNX1 block: inactive; HttQ103 aggreg: inactive[9.22 µM]; HTT cytoprotect: inactive[10 µM]

Results for CC(=O)[O][Al][O]C(C)=O ?
HttQ103 aggreg: inactive; HTT cytoprotect: inactive

How did NC(=O)C1(NC(=O)[C@@H]2CC3(CC(c4cccc(NC(=O)[C@@H]5CCC(=O)N5)c4)=NO3)CN2C(=O)c2ccccc2)CC1 (some centres not stated) do in these assays?
ALDH1A1 inh: inactive; KDM4E inh: inactive; CBFb RUNX1 block: inactive; HttQ103 aggreg: inactive; HPGD inh: inactive; HTT cytoprotect: inactive

What do the screens show for `Cc1occc1-c1nnc(SCC(=O)N2CCc3ccccc32)o1`?
ALDH1A1 inh: 0.79µM; KDM4E inh: inactive; CBFb RUNX1 block: inconclusive; HttQ103 aggreg: inactive; HPGD inh: inactive; HTT cytoprotect: inactive[10 µM]

How did CCCCCN(CCCCC)C(=O)[C@H](CCC(=O)O)NC(=O)[C@H](Cc1ccc(OP(=O)(O)O)cc1)NC(C)=O do in these assays?
CBFb RUNX1 block: inactive

How did O=C1CC(c2ccccc2)Oc2cc(O)cc(O)c21 (configuration not stated) do in these assays?
KDM4E inh: inactive; CBFb RUNX1 block: inactive; HttQ103 aggreg: inactive[9.22 µM]; HTT cytoprotect: inactive[10 µM]

Results for CCNc1ncc2nc(CCc3ccccc3)c(=O)n(CCOC)c2n1 ?
ALDH1A1 inh: inconclusive; HPGD inh: inconclusive; HTT cytoprotect: inactive

Results for CC(C)NCC#CCOc1ccc(Cl)cc1 ?
ALDH1A1 inh: 2.38µM; KDM4E inh: inactive; CBFb RUNX1 block: inactive; HttQ103 aggreg: inactive[9.22 µM]; HTT cytoprotect: inactive

What do the screens show for `Cc1onc(-c2c(F)cccc2Cl)c1C(=O)NC1C(=O)N2C1SC(C)(C)C2C(=O)O` (configuration not stated)?
HttQ103 aggreg: inactive; HTT cytoprotect: inactive

What do the screens show for `COc1ccc2nc(N3C(=O)/C(=C/c4ccc(Cl)cc4)NC3=S)sc2c1`?
ALDH1A1 inh: inactive; KDM4E inh: inactive; CBFb RUNX1 block: inactive; HttQ103 aggreg: inconclusive; HPGD inh: inactive; HTT cytoprotect: inactive[10 µM]

How did O=C(c1ccccc1)n1c(=S)nc2ccccn21 do in these assays?
ALDH1A1 inh: inactive; KDM4E inh: inactive; CBFb RUNX1 block: inactive; HttQ103 aggreg: inactive; HTT cytoprotect: inactive

How did C=CCNC(=O)c1ccc(C(=O)c2ccccc2)cc1 do in these assays?
ALDH1A1 inh: inconclusive; KDM4E inh: inactive; CBFb RUNX1 block: inactive; HttQ103 aggreg: inactive[9.22 µM]; HPGD inh: 13µM; HTT cytoprotect: inactive

What do the screens show for `N#CCCN(Cc1cccnc1)C(=S)NCc1ccco1`?
ALDH1A1 inh: 18µM; KDM4E inh: inconclusive; CBFb RUNX1 block: inactive; HttQ103 aggreg: inactive; HTT cytoprotect: inactive

How did O=S(=O)(CCSc1nc2ccccc2o1)Cc1ccccc1 do in these assays?
ALDH1A1 inh: 20µM; KDM4E inh: inactive; CBFb RUNX1 block: inactive; HttQ103 aggreg: inactive; HPGD inh: inactive; HTT cytoprotect: inactive[0.074 µM]

What do the screens show for `CS/C(=C\[N+](=O)[O-])Nc1ccccc1`?
ALDH1A1 inh: inconclusive; KDM4E inh: inactive; CBFb RUNX1 block: inactive; HttQ103 aggreg: inactive; HPGD inh: inactive; HTT cytoprotect: inactive

What do the screens show for `CCC(C)c1ccccc1NC(=O)COC(=O)c1ccc(N2CCCC2)c([N+](=O)[O-])c1` (configuration not stated)?
ALDH1A1 inh: 12.6µM; KDM4E inh: inactive; CBFb RUNX1 block: inactive; HttQ103 aggreg: inactive; HPGD inh: inactive; HTT cytoprotect: inactive[10 µM]

How did COc1cccc(/C=N/Nc2ncnc3scc(-c4ccccc4)c23)c1OC do in these assays?
ALDH1A1 inh: inconclusive; KDM4E inh: inactive; CBFb RUNX1 block: inactive; HttQ103 aggreg: inconclusive; HPGD inh: 18µM; HTT cytoprotect: inactive
